Here are results for 92 compounds from PubChem BioAssay AID504408 (Broad Institute, 2011).

SMILES strings stand for the structures. Among all 300,000 compounds or so, about 5,200 (1.7%) were called active. This is one part of a sample in which actives are shown more often than they occur.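 The calls were made as follows: active = mean replicate activation of at least 50% with a set share of replicates each reaching 50%; inconclusive = only one of those two conditions met; inactive = mean below 50% and too few replicates reaching it.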

This assay can be described thus: HSF-1 response element luciferase induction – NIH3T3-HGL cells, MG132 stress, luminescence, single point, primary screen (AID 504408).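 Also: 0% = median of the neutral control wells and 100% = twice that signal.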 As to conditions: NIH3T3-HGL HSF-1 luciferase reporter, MG132, 8 h; at 9 µM; stronger effect = higher value; 100% = twice DMSO control signal. In general terms: A reporter such as luciferase makes a cellular process visible.
Regarding `CC(C)(C)c1ccc(C(=O)NCc2ccco2)cc1`, the activation is -17.1% (inactive).
With `O=C(/C=C/NCc1ccc(F)cc1)c1ccccc1`, the activation was 57.4% (active).
In the case of `COc1ccc(/C=C(\C#N)C(=O)OCC(=O)N(C)C2CCS(=O)(=O)C2)cc1` (configuration not stated), the activation was -4.8% (inactive).
With `CC(=O)Nc1ccc(N2C(=O)C3C4CC(=O)C(c5ccccc54)C3C2=O)cc1` (configuration not stated) the figure was 63.1% (active); with `Cc1ccc(S(=O)(=O)NCCSc2ccccc2)cc1[N+](=O)[O-]`, -0.244% (inactive); with `COc1ccc(NC(=O)CN(C)C(=O)CC2CCCCC2)cc1`, 0.174% (inactive).
With `COc1ccc(C(=O)NCC2CCCN2S(=O)(=O)c2cccs2)cc1OC` (configuration not stated), the activation was -9.4% (inactive).
As to `COc1ccc(-n2c(SCC(=O)NCc3ccco3)nnc2-c2c[nH]c3ccccc23)cc1`, the activation was 7.75% (inactive).
For the compound `Cc1nn(-c2ccccc2)c(Cl)c1/C=C/C(=O)c1ccc(O)cc1`, the activation is 76.9% (active).
Turning to `CCC(C)c1ccccc1N1CC(C(=O)N2CCN(S(=O)(=O)c3ccc(F)cc3)CC2)CC1=O` (configuration not stated), the activation is 7.61% (inactive).
With `COc1ccc(F)cc1S(=O)(=O)Nc1ccc2c(c1)OCO2` the figure was 53.7% (active).
As for `COc1ccc(/C=N/NC(=O)c2cc(-c3cccc(C)c3)nc3ccccc23)cc1O`, the activation was 11.4% (inactive).
The figure for `CCCn1c(C)cc(-c2csc(NC(=O)CCc3nc4ccccc4c(=O)[nH]3)n2)c1C` is -8.73% (inactive).
With `O=S(=O)(Nc1ccc(-c2ccc(N3CCOCC3)nn2)cc1)c1cc(Cl)ccc1Cl` the figure was 12.9% (inactive); with `Cc1ccc(OCC(=O)Nc2ccc(N3CCN(C(=O)c4ccco4)CC3)cc2)c(C)c1`, 67.8% (active); with `Cc1ccc(S(=O)(=O)N2CCCCC2)cc1C(=O)N(C)CC(=O)Nc1cccc(F)c1`, 5.46% (inactive).
As to `CCN(CC(=O)Nc1c(F)cccc1F)C(=O)CN1c2cccc3cccc(c23)S1(=O)=O`, the activation was -9.4% (inactive).
In the case of `COc1ccc(-c2cc(C(F)(F)F)nc(S(C)(=O)=O)n2)cc1OC`, the activation was 236% (active).
As to `CC1CCN(C(=O)c2cccc(S(=O)(=O)N3CCCc4ccccc43)c2)CC1`, the activation is 9.01% (inactive).
Regarding `O=C(Cc1ccccc1)NCc1ccc(F)cc1`, the activation is 20.9% (inactive).
The figure for `O=C(CCN1C(=O)c2ccccc2C1=O)C1=NN[C@@H]2C(=O)N(c3ccc(F)cc3)C(=O)[C@H]12` is 67.2% (active); for `N#CCN(C(=O)COC(=O)C1CC2CCCC(C1)C2=O)c1ccccc1` (configuration not stated) it is -11.4% (inactive).
For the compound `CCN1C(=O)[C@@H]2[C@@H](c3ccc(-c4cccc(Cl)c4)cc3)N3CCC[C@@]3(C(=O)OC)[C@@H]2C1=O`, the activation was 15% (inactive).
For the compound `CCOc1ccc(CCNC(=O)COC(=O)CCS(=O)(=O)c2ccc(C)cc2)cc1OCC`, the activation was 1.98% (inactive).
Turning to `O=C(COc1ccccc1)Nc1ccc(F)cc1`, the activation was 1.97% (inactive).
Turning to `CC(=O)c1ccc(NC(=O)c2ccc3c(Cl)c4c(nc3c2)CCCC4)cc1`, the activation was 105% (active).
On to `CCc1ccccc1N1C(=O)C2C3CC(=O)C(c4ccccc43)C2C1=O` (configuration not stated), for which the activation was -0.868% (inactive).
As for `CCc1ccc(C2C(C#N)=C(N)Oc3n[nH]c(CC(=O)OC)c32)cc1` (configuration not stated), the activation is 3.08% (inactive).
As for `CCN1CCN(C(c2cccnc2)c2cc(Cl)c3cccnc3c2O)CC1` (configuration not stated), the activation is -83.7% (inactive).
With `CCOC(=O)CNC(=O)CSc1nnc(COc2ccc(Cl)cc2)n1CC` the figure was 52.7% (active).
With `COc1ccc(C(=O)OCC(=O)Nc2ccc3[nH]c(=O)[nH]c3c2)c(OC)c1OC`, the activation is 29.4% (inactive).
Turning to `O=C(/C=C\NCC(=O)c1ccccc1)c1ccccc1`, the activation is 16.4% (inactive).
`CCCC(=O)Nc1c(O)c2ccccc2[nH]c1=O`: the activation was -31.5% (inactive).
As for `COc1ccc(-c2csc3ncnc(N4CCN(S(=O)(=O)c5cccc(F)c5)CC4)c23)cc1`, the activation was 2.84% (inactive).
The figure for `O=C(CNC(=O)C12CC3CC(CC(C3)C1)C2)OCC(=O)N1CCCCC1` is 10.8% (inactive); for `COc1cc(NS(=O)(=O)c2ccc3ccccc3c2)c2ncccc2c1` it is -10.7% (inactive); for `O=C(Nc1ccccc1)c1ccco1` it is 11.5% (inactive).
Take `CCc1cc(C(N)=O)c(NC(=O)c2ccc(OC)cc2)s1`: the activation is 15.1% (inactive).
With `Cc1ccc(C)c(NC(=O)COC(=O)Cn2c(C)csc2=O)c1` the figure was -8.55% (inactive); with `O=C(NNC(=S)Nc1ccc(Br)cc1Cl)c1ccco1`, 59% (active); with `FC(F)Oc1ccc(NC(=S)NCc2ccco2)cc1Cl`, 7.43% (inactive).
For the compound `COc1cc2c(cc1OC)CN(C(=O)c1cc(S(=O)(=O)N3CCCCC3)ccc1Cl)CC2`, the activation was 31.4% (inactive).
The figure for `O=C(CCC(=O)OCc1ccc(Cl)cc1)Nc1ccccc1` is 10.6% (inactive); for `CC1=C(/C=C/C(C)=C/C=C/C(C)=C/C=C/C=C(C)/C=C/C=C(C)/C=C/C2=C(C)CCCC2(C)C)C(C)(C)CCC1` it is 54.5% (active).
For the compound `CCC1CCC/C1=N\NC(=O)c1ccc(Cl)cc1` (configuration not stated), the activation was 9.99% (inactive).
Consider `Cn1ccsc1=NC(=O)c1cc(S(=O)(=O)N2CCOCC2)ccc1Cl`, for which the activation is 0.095% (inactive).
The figure for `OC(c1nc2ccccc2[nH]1)C(O)C(O)C(O)c1nc2ccccc2[nH]1` (configuration not stated) is 1.21% (inactive); for `CCN(CC(=O)NCc1cccs1)C(=O)c1ccc(OC)c(S(=O)(=O)N2CCOCC2)c1` it is -5.75% (inactive).
With `Cc1ccc(-c2nn(-c3ccc(F)cc3)cc2C(=O)NCC(c2cccs2)N2CCOCC2)cc1` (configuration not stated), the activation was -1.83% (inactive).
Consider `N#Cc1ccc(-c2ccc(Cl)cc2)nc1Oc1ccc(F)cc1`, for which the activation is 82.1% (active).
On to `Cc1nnnn1/C(=C\c1ccccc1)C(=O)OCC(=O)N1CC2(C)CC1CC(C)(C)C2` (configuration not stated), for which the activation was 82.4% (active).
In the case of `CCN1C(=O)[C@H]2[C@@H](c3ccc(-c4ccc(OC)cc4)cc3)N[C@@](Cc3ccccc3)(C(=O)OC)[C@H]2C1=O`, the activation is 22.5% (inactive).
Take `Cc1ccc2nnn(Cc3cccc(C(C)(C)C)c3O)c2c1`: the activation was 59.9% (active).
For `Cc1ccc(O)c(NC(=S)NC(=O)COc2ccc(Br)cc2)c1`, the activation is 12.4% (inactive).
With `COc1ccc(NC(=O)c2cc(-c3cc(OC)c(OC)c(OC)c3)nc3ccccc23)c(OC)c1`, the activation is -3.17% (inactive).
For the compound `CC1CN(C(=O)c2cc(COc3c(F)cccc3F)on2)CCN1C` (configuration not stated), the activation was 52.1% (active).
For the compound `O=S(=O)(O)Oc1c[nH]c2ccccc12`, the activation is -0.476% (inactive).
`Cn1nc(C(F)(F)F)cc1C(=O)O`: the activation is 15.5% (inactive).
For `CCCCN(C(=O)c1ccc(C)o1)c1c(N)n(CCCC)c(=O)[nH]c1=O`, the activation was 12.2% (inactive).
`Cc1ccc2cc(C)c(N3CCN(c4ccc(F)cc4)CC3)nc2c1`: the activation is 5.08% (inactive).
For `COc1ccc(C(C(=O)NCC2CCCO2)N(C(=O)Cn2nnc3ccccc32)c2ccc(NC(C)=O)cc2)cc1OC` (configuration not stated), the activation was 84% (active).
The figure for `COC(=O)c1ccc(NS(=O)(=O)c2cc3c4c(c2)C(C)C(=O)N4CCC3)cc1` (configuration not stated) is 21.6% (inactive); for `Cc1cc(=O)[nH]c(SCC(=O)Nc2ccc(Br)cc2)n1` it is 2.91% (inactive); for `Cc1ccc(C)c(OCCC(=O)OCC(=O)NC(=O)NCc2ccccc2)c1` it is -2.69% (inactive).
In the case of `Cc1ccc(S(=O)(=O)CCC(=O)OCC(=O)N(C)C2CCS(=O)(=O)C2)cc1` (configuration not stated), the activation is 2.33% (inactive).
`Cc1cc(NC(=O)CSCc2ccccc2C)no1`: the activation was 56.3% (active).
As to `CCOc1cc(C(=O)Nc2ccc(S(=O)(=O)Nc3cnc4ccccc4n3)cc2)cc(OCC)c1OCC`, the activation was 9.73% (inactive).
As to `CN(CC(=O)Nc1ccccc1Cl)C(=O)c1ccccc1SCC(=O)N1CCCC1`, the activation was 15.5% (inactive).
In the case of `CCC(c1nnnn1Cc1ccco1)N(Cc1cc2cc(OC)ccc2[nH]c1=O)C1CCCCC1` (configuration not stated), the activation is 136% (active).
For `COc1ccc(S(=O)(=O)N2CCCCC2)cc1NC(=O)COc1ccccc1`, the activation was 4.76% (inactive).
`CC(=O)c1ccc(NC(=O)C2CCCN2S(=O)(=O)c2cccs2)cc1` (configuration not stated): the activation is -4.67% (inactive).
In the case of `CCN1CCN(C(=O)N(Cc2ccc(Cl)cc2)S(=O)(=O)c2ccc(C)cc2)CC1`, the activation was 0.289% (inactive).
Take `CC(=O)NCCc1nc2cc(NC(=O)c3ccccc3)ccc2n1C`: the activation is -16.5% (inactive).
`CCOC(=O)c1c(C)[nH]c(C(=O)OCC(=O)c2ccc(OC)cc2OC)c1C`: the activation is -6.52% (inactive).
The figure for `O=C(Nc1cccc2c1CCCC2)c1ccc(F)cc1` is -3.19% (inactive).
Turning to `Cc1cccc(N2CC(C(=O)Nc3ccccc3N3CCCC3)CC2=O)c1C` (configuration not stated), the activation was -9.91% (inactive).
Turning to `COc1ccc(NC(=O)CN(C)C(=O)c2cccc(S(=O)(=O)N3CCN(c4ccccc4)CC3)c2)cc1`, the activation is 14.8% (inactive).
Regarding `Cc1ccc(C(=O)CSc2nnc(Cn3nnc4ccccc43)n2C)cc1`, the activation was 43.4% (inactive).
Consider `O=[N+]([O-])C(=c1ccc2c(c1)N1C3=C(CCCC3)CC3CCCCC31N=2)[N+](=O)[O-]` (configuration not stated), for which the activation was 74.2% (active).
Turning to `NC(=S)N/N=C/c1ccc([N+](=O)[O-])cc1`, the activation was 19.9% (inactive).
As to `CC1CCC(NC(=O)CNC(=O)c2ccc3ccccc3c2)CC1` (configuration not stated), the activation is 26.1% (inactive).
`O=C(CN1C(=O)NC2(CCCC2)C1=O)OCCOc1ccc(F)cc1`: the activation was 3.21% (inactive).
On to `COC(=O)C(C)Oc1ccc2c(c1)O/C(=C\c1cccc(Br)c1)C2=O` (configuration not stated), for which the activation was -3.63% (inactive).
Take `N#Cc1cccc(OC(=O)c2ccc3c(=O)n4c(nc3c2)CCC4)c1`: the activation is -0.984% (inactive).
For the compound `CC1Cc2ccccc2N1C(=O)CSc1nc2ccccc2o1` (configuration not stated), the activation is 67.8% (active).
In the case of `O=C(Nc1ccc(N2CCCCC2)cc1)c1cc(S(=O)(=O)N2CCOCC2)ccc1F`, the activation was 12.6% (inactive).
Take `CCOC(=O)N1CCN(C(=O)CNC(=O)Cc2ccc(Cl)cc2)CC1`: the activation is 9.04% (inactive).
Regarding `CN(C)CCn1c2c(c(SCC(=O)NCc3ccccc3)nc1=O)CCC2`, the activation was 4.29% (inactive).
For `CCOc1cc(C(C(=O)NCC2CCCO2)N(C(=O)Cn2nnc3ccccc32)c2cccc(OC)c2)ccc1O` (configuration not stated), the activation is -1.11% (inactive).
With `Cc1ccc(-n2nc3ccc(NC(=O)/C=C/c4ccco4)cc3n2)cc1C` the figure was 21.6% (inactive).
For the compound `Cc1nc(-c2ccc(F)cc2)c(CC(=O)Nc2cccc(S(=O)(=O)N3CCOCC3)c2)s1`, the activation was 4.29% (inactive).
On to `O=C(Nc1cccnc1Cl)c1cc(-c2ccccc2O)on1`, for which the activation is 11.3% (inactive).
